“And” between values parts separate entries of the source, which are not always exact repeats. Equal values may be shown once. Results filed as inconclusive are left out. The source made the active and inactive calls. Calls come from the whole dose curve; as a rule, active = well fitted activation curve with a large enough effect in the signal ratio; inconclusive = small, poorly fitted or top-dose-only effect, or effect the other way, or a change in a side signal; inactive = flat fitted curve, though single readings scatter; the % refers to the signal ratio.
Potency is the fitted concentration of half-maximal effect.

The nature of this assay: qHTS assay for small molecule agonists of the antioxidant response element (ARE) signaling pathway (AID 651741). The settings on record: HepG2 ARE-bla reporter, beta-lactamase FRET ratio, 16 h; series mostly up to 96 µM. In a few lines:
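Quantitative HTS in HepG2 cells stably expressing an ARE-beta-lactamase reporter; 16 h compound exposure at 37 C, followed by 2 h room-temperature incubation with LiveBLAzer B/G FRET substrate and fluorescence measurement.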
Background: Quantitative high-throughput screening tests each substance at several concentrations.
In the case of `Nc1ccc([N+](=O)[O-])cc1O`, the Potency is 13.3 µM (active) and 15.4 µM (active).
Turning to `Nc1cccc2c(N)cccc12`, the Potency was 27.3 µM (active).
The same measure for `COCCOCCO`: “inactive”.
As for `O=C(O)C(Cl)Cl`, the entry is “inactive”.
As for `O=[N+]([O-])/N=C1\NCCN1Cc1ccc(Cl)nc1`, the entry is “inactive”.
Turning to `CC(C)(c1ccc(O)cc1)c1ccc(O)cc1`, the Potency was 42.2 µM (active) and 47.3 µM (active) and 30.6 µM (active).
Take `O=C(O)c1cc(Oc2ccc(C(F)(F)F)cc2Cl)ccc1[N+](=O)[O-]`: the Potency entry is “inactive”.
The same measure for `CCCCC(CC)COC(=O)c1ccccc1C(=O)O` (stereo not given): 54.5 µM (active); for `CC(=O)[O][Hg][c]1ccccc1`: 47.3 µM (active); for `CCCN(CCC)c1c([N+](=O)[O-])cc(S(N)(=O)=O)cc1[N+](=O)[O-]`: 61.1 µM (active).

These data come from PubChem BioAssay (NCATS).
